# Records with an inconclusive call do not appear. Activity calls are given as the source filed them. Rule for the calls, unless noted: active = hit-call score of the fitted dose curve at least 0.9, where 1 is the maximum; inconclusive = response in the unintended direction; inactive = score below 0.9.
# Key:
# [1] = biological target: human AMP-activated Protein Kinase, alpha 1 (AMPKa1), PRKAA1 (gene 5562) (UniProt Q13131); assay: NVS_ENZ_hAMPKa1: NovaScreen (NVS) Enzymatic Assay for human AMP-activated Protein Kinase, alpha 1 (AMPKa1) (AID 2283130)
# Summary of the method: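 Recombinant human AMPKα1 activity was measured cell-free by fluorescent substrate conversion with electrophoretic mobility-shift separation, 1 h after dosing. Duplicate single-point screening was at 25 uM; actives (≥30% inhibition) were retested in concentration-response up to 50 uM.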
# [2] = biological target: human NIMA (Never In Mitosis Gene A)-Related Kinase 2 (NEK2), NEK2 (gene 4751) (UniProt P51955); assay: NVS_ENZ_hNEK2: NovaScreen (NVS) Enzymatic Assay for human NIMA (Never In Mitosis Gene A)-Related Kinase 2 (NEK2) (AID 2283188)
# Summary of the method: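 Cell-free NEK2 enzyme activity after 1 h exposure, read by fluorescence with electrophoretic mobility shift separating substrate and product. Primary screen in duplicate at 25 uM; actives then run as concentration series. Loss of signal versus DMSO scored.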
# [3] = biological target: human Raf-1 Proto-Oncogene, serine/threonine Kinase (RAF1), RAF1 (gene 5894) (UniProt P04049); assay: NVS_ENZ_hRAF1: NovaScreen (NVS) Enzymatic Assay for human Raf-1 Proto-Oncogene, serine/threonine Kinase (RAF1) (AID 2283216)
# Summary of the method: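 Cell-free recombinant kinase with specific fluorescent substrate, product separated by electrophoretic mobility shift; read 1 h after dosing. Primary screen at 25 uM in duplicate; hits then run in concentration-response up to 50 uM, fitted as loss of signal versus DMSO.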
# [4] = biological target: human Aurora Kinase A - serine/threonine-protein Kinase 6 (AurA), AURKA (gene 6790) (UniProt O14965); assay: NVS_ENZ_hAurA: NovaScreen (NVS) Enzymatic Assay for human Aurora Kinase A - serine/threonine-protein Kinase 6 (AurA) (AID 2283142)
# Summary of the method: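 Cell-free enzymatic assay with human Aurora A, 1 hour after dosing. Fluorescent substrate turnover detected after electrophoretic mobility shift separation of substrate and product. Screened at 25 uM, actives retested in concentration-response up to 50 uM.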
# [5] = biological target: human Ephrin type-A Receptor 2 (EphA2), EPHA2 (gene 1969) (UniProt P29317); assay: NVS_ENZ_hEphA2: NovaScreen (NVS) Enzymatic Assay for human Ephrin type-A Receptor 2 (EphA2) (AID 2283155)
# Summary of the method: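 Cell-free recombinant EphA2 kinase with specific substrate, 1 h, fluorescence with electrophoretic mobility-shift separation of substrate and product. Primary screen at 25 uM in duplicate; hits retested in singleton concentration-response up to 50 uM, referenced to DMSO.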
# [6] = biological target: human Fibroblast Growth Factor Receptor 1 (FGFR1), FGFR1 (gene 2260) (UniProt P11362); assay: NVS_ENZ_hFGFR1: NovaScreen (NVS) Enzymatic Assay for human Fibroblast Growth Factor Receptor 1 (FGFR1) (AID 2283159)
# Summary of the method: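 Cell-free recombinant kinase with fluorescent substrate, product separated by electrophoretic mobility shift; read 1 hour after dosing, loss of signal relative to DMSO. Initial screen in duplicate at 25 uM, actives followed in concentration series.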
# [7] = biological target: human Mitogen-Activated Protein Kinase 1 (MAPK 1), MAPK1 (gene 5594) (UniProt P28482); assay: NVS_ENZ_hMAPK1: NovaScreen (NVS) Enzymatic Assay for human Mitogen-Activated Protein Kinase 1 (MAPK 1) (AID 2283175)
# Summary of the method: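 Cell-free recombinant human MAPK1 enzymatic assay, fluorescence/electrophoretic mobility shift read at 1 h; loss of signal vs DMSO. Primary screen in duplicate at 25 uM; actives (e.g. ≥30% inhibition) run as concentration-response up to 50 uM.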
# [8] = biological target: human MET Proto-Oncogene, Receptor Tyrosine Kinase (MET), MET (gene 4233) (UniProt P08581); assay: NVS_ENZ_hMet: NovaScreen (NVS) Enzymatic Assay for human MET Proto-Oncogene, Receptor Tyrosine Kinase (MET) (AID 2283180)
# Summary of the method: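 Cell-free MET kinase assay using recombinant protein and fluorescent substrate, with mobility-shift separation; read 1 h after dosing. Primary duplicate at 25 uM; actives in singleton concentration-response to 50 uM maximum. Signal loss versus DMSO.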
# [9] = biological target: human p21 Activated Kinase 4 (PAK4), PAK4 (gene 10298) (UniProt O96013); assay: NVS_ENZ_hPAK4: NovaScreen (NVS) Enzymatic Assay for human p21 Activated Kinase 4 (PAK4) (AID 2283189)
# Summary of the method: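 Cell-free recombinant human PAK4 activity assay; fluorescent substrate and product separated by electrophoretic mobility shift, read 1 h after dosing. Initially tested in duplicate at 25 uM, relative to DMSO baseline.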
# PPP2CA (gene 5515) = PPP2CA (gene 5515) (UniProt P67775); assay: NVS_ENZ_hPPP2CA: NovaScreen (NVS) Enzymatic Assay for human Protein Phosphatase 2 Aatalytic subunit Alpha (PPP2CA) (AID 2283199)
# Summary of the method: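 Recombinant human PPP2CA with fluorescent substrate; product separated from substrate by electrophoretic mobility shift, read 1.33 h after dosing. Duplicate single-point at 25 uM, then singleton concentration-response up to 50 uM; loss of signal versus DMSO.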
# [10] = biological target: human Phosphatase and Tensin Homolog (PTEN), PTEN (gene 5728) (UniProt P60484); assay: NVS_ENZ_hPTEN: NovaScreen (NVS) Enzymatic Assay for human Phosphatase and Tensin Homolog (PTEN) (AID 2283203)
# Summary of the method: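 Cell-free recombinant human PTEN with fluorescent substrate; product separated by electrophoretic mobility shift and read by fluorescence 1 h after dosing. Primary screen in duplicate at 25 uM, actives followed in concentration series versus DMSO.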
# [11] = biological target: human Tyrosine Protein Kinase Receptor Tie-2 (Tie2), TEK (gene 7010) (UniProt Q02763); assay: NVS_ENZ_hTie2: NovaScreen (NVS) Enzymatic Assay for human Tyrosine Protein Kinase Receptor Tie-2 (Tie2) (AID 2283225)
# Summary of the method: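 Recombinant human Tie2 kinase activity was read cell-free by fluorescence with electrophoretic mobility shift, 1 hour after dosing. The screen used 25 uM in duplicate, then concentration-response up to 50 uM. Signal loss was scored against DMSO.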
# Caspase-1 (Homo sapiens) = Caspase-1 (Homo sapiens) (UniProt P29466); assay: NVS_ENZ_hCASP1: NovaScreen (NVS) Enzymatic Assay for human Caspase 1 (CASP1) (AID 2283132)
# Summary of the method: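 Cell-free enzymatic assay with E. coli-expressed recombinant protein; fluorescence intensity read 1 hour after dosing. Single-concentration duplicate screen at 25 uM, then concentration-response up to 50 uM; activity fitted relative to DMSO, loss of signal meaning inhibition.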
# [12] = biological target: rat Neurotensin Receptor (NTS), Ntsr1 (gene 366274) (UniProt P20789); assay: NVS_GPCR_rNTS: NovaScreen (NVS) G Protein-Coupled Receptor Assay for rat Neurotensin Receptor (NTS) (AID 2283308)
# Summary of the method: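 Rat forebrain membranes; radioligand binding with competitive displacement, read by filter-based scintillation counting 1 h after dosing. Primary screen in duplicate at 25 uM; actives (e.g., 30% inhibition) rerun in concentration-response up to 50 uM, loss-of-signal versus DMSO.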
# [13] = biological target: human Neonicotinoid receptor (NNR), CHRNA2 (gene 1135) (UniProt Q15822); assay: NVS_LGIC_hNNR_NBungSens: NovaScreen (NVS) Ligand-Gated Ion Channel Assay for human Neonicotinoid receptor (NNR) (AID 2283313)
# Summary of the method: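 Radioligand displacement on human neuroblastoma membranes, 2 h, filter-based scintillation counting. Primary screen in duplicate at 25 uM; chemicals passing threshold (e.g. 30% inhibition) run singleton concentration-response to 50 uM; loss of binding fitted versus DMSO.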
# [14] = biological target: human Caspase 2 (CASP2), CASP2 (gene 835) (UniProt P42575); assay: NVS_ENZ_hCASP2: NovaScreen (NVS) Enzymatic Assay for human Caspase 2 (CASP2) (AID 2283135)
# Summary of the method: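 E. coli-expressed enzyme in a cell-free protease assay, fluorescence read 1 h after dosing. Compounds at 25 uM in duplicate, with concentration-response up to 50 uM for hits; loss of signal against DMSO baseline.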
# [15] = biological target: rat Gamma-Aminobutyric Acid Type A Receptor BDZ, alpha 6 site (GABARa6), Gabra6 (gene 29708) (UniProt P30191); assay: NVS_LGIC_rGABARa6: NovaScreen (NVS) Ligand-Gated Ion Channel Assay for rat Gamma-Aminobutyric Acid Type A Receptor BDZ, alpha 6 site (GABARa6) (AID 2283339)
# Summary of the method: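 Rat cerebellar membranes; radioligand binding, filtration and scintillation counting, read 1 h after dosing. Single-concentration duplicate screen at 25 uM, then concentration-response up to 50 uM for actives; loss of signal fitted versus DMSO baseline.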
# [16] = biological target: human Caspase 10 (CASP10), CASP10 (gene 843) (UniProt Q92851); assay: NVS_ENZ_hCASP10: NovaScreen (NVS) Enzymatic Assay for human Caspase 10 (CASP10) (AID 2283133)
# Summary of the method: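 Recombinant human caspase-10 from E. coli, cell-free fluorogenic substrate assay read 1 h after dosing. Primary duplicate screen at 25 uM; hits (e.g. ≥30% inhibition) run singly in concentration-response up to 50 uM, normalised to DMSO.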
# [17] = biological target: rat Monoamine Oxidase, MAO-B, Peripheral (MAOBP), Maob (gene 25750) (UniProt P19643); assay: NVS_ENZ_rMAOBP: NovaScreen (NVS) Enzymatic Assay for rat Monoamine Oxidase, MAO-B, Peripheral (MAOBP) (AID 2283242)
# [18] = CCTE_Harrill_HTTr_Apoptosis_PRF_DMEM_12hr: (Pilot) CCTE's 12-hour Apoptosis Assessment for the High-Throughput Transcriptomics (HTTr) Platform, in MCF-7 cells cultured in phenol red-free DMEM + 10% charcoal-stripped fetal bovine serum, Harrill Lab (AID 2283985; active = hit-call score of the fitted dose curve at least 0.9, where 1 is the maximum; inactive = score below 0.9)
# Summary of the method: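 MCF-7 cells in phenol red-free DMEM with 10% charcoal-stripped FBS, eight-point dilution series, 12 h exposure. Caspase-3/7 activation imaged by high content imaging with CellEvent Green reagent; bidirectional fit vs DMSO.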
# [19] = biological target: rat Oxytocin Receptor (OXT), Oxtr (gene 25342) (UniProt P70536); assay: NVS_GPCR_rOXT: NovaScreen (NVS) G Protein-Coupled Receptor Assay for rat Oxytocin Receptor (OXT) (AID 2283330)
# Summary of the method: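 Radioligand displacement on rat uterine membranes, 1 h incubation, filter-based scintillation counting. Chemicals were screened in duplicate at 25 uM, and those passing threshold were retested in concentration-response up to 50 uM. Loss of binding was fitted versus DMSO.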
# [20] = biological target: human Protein Tyrosine Phosphatase Receptor Type C (PTPRC), PTPRC (gene 5788) (UniProt P08575); assay: NVS_ENZ_hPTPRC: NovaScreen (NVS) Enzymatic Assay for human Protein Tyrosine Phosphatase Receptor Type C (PTPRC) (AID 2283212)
# Summary of the method: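 Yeast-extracted human PTPRC used in a cell-free colorimetric enzyme activity read-out, 1 h after dosing. Primary screen in duplicate at 25 uM; actives rerun in concentration-response up to 50 uM, DMSO as baseline.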
# [21] = biological target: Voltage-dependent N-type calcium channel subunit alpha-1B (Rattus norvegicus) (UniProt Q02294); assay: NVS_IC_rCaChN: NovaScreen (NVS) Ion Channel Assay for rat Calcium Channel, Type N (CaChN) (AID 2283317)
# Sequence of human Fibroblast Growth Factor Receptor 1 (FGFR1), FGFR1 (gene 2260) (P11362 whole entry, looked up): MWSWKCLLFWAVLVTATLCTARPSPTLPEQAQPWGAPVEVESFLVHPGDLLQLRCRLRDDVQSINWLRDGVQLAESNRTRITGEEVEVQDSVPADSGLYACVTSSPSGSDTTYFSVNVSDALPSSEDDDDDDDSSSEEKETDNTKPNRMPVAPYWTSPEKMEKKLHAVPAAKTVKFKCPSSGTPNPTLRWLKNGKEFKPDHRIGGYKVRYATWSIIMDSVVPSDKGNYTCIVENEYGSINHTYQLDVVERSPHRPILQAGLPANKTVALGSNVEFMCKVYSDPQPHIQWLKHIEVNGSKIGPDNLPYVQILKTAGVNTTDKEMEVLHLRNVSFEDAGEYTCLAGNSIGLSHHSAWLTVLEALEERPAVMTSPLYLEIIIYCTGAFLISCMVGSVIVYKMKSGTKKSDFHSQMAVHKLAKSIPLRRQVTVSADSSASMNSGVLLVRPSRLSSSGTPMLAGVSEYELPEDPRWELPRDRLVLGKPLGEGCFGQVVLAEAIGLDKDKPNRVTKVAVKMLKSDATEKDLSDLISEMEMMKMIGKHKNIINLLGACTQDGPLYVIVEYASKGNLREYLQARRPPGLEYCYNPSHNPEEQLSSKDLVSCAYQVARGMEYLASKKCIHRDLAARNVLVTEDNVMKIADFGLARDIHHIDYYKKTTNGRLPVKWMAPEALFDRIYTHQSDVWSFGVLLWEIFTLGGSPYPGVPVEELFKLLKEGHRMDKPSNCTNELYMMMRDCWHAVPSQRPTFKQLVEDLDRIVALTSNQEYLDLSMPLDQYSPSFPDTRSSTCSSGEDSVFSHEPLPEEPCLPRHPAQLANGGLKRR
# Sequence of human Ephrin type-A Receptor 2 (EphA2), EPHA2 (gene 1969) (P29317 whole entry, looked up): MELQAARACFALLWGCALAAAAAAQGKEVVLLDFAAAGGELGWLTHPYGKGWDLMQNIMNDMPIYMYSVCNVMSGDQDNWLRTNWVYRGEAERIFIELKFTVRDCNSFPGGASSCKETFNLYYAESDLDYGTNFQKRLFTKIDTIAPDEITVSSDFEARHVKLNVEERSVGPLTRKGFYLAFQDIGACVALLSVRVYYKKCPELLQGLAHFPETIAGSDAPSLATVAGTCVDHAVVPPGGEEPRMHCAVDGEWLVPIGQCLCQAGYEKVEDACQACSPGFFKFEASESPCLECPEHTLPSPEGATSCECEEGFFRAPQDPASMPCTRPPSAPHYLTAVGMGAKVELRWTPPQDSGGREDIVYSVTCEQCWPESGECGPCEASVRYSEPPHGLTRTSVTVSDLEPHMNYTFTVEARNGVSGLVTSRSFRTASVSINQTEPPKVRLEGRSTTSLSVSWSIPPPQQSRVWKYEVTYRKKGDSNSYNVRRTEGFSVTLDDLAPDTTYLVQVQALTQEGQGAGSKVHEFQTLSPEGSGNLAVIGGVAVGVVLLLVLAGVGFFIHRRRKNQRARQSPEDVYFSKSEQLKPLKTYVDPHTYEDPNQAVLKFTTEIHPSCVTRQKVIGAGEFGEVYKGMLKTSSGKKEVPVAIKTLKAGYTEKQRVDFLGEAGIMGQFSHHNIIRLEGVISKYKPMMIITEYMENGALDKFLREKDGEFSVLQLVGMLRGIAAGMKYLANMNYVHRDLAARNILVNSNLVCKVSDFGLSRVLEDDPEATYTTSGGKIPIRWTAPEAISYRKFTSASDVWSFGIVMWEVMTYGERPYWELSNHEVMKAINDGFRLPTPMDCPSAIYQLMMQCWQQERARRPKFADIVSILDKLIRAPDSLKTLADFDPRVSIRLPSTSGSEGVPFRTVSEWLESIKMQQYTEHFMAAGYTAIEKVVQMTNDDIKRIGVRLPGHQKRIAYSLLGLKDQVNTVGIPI
# Sequence of human Phosphatase and Tensin Homolog (PTEN), PTEN (gene 5728) (P60484 whole entry, looked up): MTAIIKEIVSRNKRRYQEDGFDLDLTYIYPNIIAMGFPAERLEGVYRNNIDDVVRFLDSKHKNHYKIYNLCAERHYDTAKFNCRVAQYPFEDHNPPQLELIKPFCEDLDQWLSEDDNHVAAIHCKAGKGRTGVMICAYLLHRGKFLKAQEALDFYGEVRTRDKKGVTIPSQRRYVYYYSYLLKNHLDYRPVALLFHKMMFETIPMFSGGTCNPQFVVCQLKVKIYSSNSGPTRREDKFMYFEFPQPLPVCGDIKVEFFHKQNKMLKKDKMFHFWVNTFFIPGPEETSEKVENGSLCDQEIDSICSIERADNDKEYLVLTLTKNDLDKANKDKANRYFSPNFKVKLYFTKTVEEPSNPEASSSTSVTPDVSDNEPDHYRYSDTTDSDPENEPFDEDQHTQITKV
# Sequence of human NIMA (Never In Mitosis Gene A)-Related Kinase 2 (NEK2), NEK2 (gene 4751) (P51955 whole entry, looked up): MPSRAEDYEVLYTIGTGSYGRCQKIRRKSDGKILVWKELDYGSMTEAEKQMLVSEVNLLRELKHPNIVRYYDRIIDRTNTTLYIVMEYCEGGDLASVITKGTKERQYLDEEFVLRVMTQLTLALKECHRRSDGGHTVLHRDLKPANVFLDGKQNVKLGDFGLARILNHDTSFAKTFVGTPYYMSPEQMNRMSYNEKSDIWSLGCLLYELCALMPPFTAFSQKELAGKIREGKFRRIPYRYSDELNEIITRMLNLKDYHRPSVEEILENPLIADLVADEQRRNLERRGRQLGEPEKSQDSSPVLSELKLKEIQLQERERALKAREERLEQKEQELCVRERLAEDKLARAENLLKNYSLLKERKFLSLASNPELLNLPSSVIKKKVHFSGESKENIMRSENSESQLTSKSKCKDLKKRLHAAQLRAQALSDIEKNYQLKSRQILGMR
# Sequence of human p21 Activated Kinase 4 (PAK4), PAK4 (gene 10298) (O96013 whole entry, looked up): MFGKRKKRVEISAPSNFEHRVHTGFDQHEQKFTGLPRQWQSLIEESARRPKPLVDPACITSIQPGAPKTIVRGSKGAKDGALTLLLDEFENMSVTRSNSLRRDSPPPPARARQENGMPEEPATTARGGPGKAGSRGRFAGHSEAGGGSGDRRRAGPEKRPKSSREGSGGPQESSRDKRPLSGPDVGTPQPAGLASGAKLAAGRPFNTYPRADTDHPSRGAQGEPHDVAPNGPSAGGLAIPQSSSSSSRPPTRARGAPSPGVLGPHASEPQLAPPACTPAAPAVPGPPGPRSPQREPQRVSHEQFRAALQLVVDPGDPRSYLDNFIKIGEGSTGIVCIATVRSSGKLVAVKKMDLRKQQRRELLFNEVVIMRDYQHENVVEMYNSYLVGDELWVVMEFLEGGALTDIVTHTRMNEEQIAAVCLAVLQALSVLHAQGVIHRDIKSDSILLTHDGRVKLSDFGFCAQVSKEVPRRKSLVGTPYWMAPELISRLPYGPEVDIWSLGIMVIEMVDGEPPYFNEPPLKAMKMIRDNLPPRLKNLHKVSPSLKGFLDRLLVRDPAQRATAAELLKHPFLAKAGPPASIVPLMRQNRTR
# Sequence of human Tyrosine Protein Kinase Receptor Tie-2 (Tie2), TEK (gene 7010) (Q02763 whole entry, looked up): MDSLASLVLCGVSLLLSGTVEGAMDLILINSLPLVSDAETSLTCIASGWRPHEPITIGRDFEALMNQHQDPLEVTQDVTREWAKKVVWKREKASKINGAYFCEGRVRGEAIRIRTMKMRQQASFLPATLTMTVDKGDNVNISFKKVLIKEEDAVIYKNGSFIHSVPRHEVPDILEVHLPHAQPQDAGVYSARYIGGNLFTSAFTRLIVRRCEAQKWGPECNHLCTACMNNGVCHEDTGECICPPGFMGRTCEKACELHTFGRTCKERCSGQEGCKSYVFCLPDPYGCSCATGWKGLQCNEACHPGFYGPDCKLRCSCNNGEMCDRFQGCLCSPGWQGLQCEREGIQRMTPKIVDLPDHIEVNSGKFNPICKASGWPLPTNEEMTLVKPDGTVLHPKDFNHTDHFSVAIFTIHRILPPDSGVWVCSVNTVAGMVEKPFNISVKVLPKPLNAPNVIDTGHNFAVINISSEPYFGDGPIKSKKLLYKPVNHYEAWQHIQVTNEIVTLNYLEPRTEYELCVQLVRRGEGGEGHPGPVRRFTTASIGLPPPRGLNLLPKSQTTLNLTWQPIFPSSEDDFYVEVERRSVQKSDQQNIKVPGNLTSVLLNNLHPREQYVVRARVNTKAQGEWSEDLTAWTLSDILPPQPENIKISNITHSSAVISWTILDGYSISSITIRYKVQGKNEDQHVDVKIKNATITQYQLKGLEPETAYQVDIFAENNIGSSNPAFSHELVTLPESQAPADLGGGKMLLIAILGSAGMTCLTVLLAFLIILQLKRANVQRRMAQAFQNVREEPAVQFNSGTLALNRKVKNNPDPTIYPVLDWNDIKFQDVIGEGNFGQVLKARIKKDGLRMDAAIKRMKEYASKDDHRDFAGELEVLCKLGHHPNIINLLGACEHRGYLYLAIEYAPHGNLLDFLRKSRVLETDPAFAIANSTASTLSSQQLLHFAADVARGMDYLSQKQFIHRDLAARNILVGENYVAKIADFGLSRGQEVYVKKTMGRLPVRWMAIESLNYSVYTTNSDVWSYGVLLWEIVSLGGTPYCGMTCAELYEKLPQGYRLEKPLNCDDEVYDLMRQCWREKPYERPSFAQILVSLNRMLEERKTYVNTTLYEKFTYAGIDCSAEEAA
# Sequence of human Caspase 10 (CASP10), CASP10 (gene 843) (Q92851 whole entry, looked up): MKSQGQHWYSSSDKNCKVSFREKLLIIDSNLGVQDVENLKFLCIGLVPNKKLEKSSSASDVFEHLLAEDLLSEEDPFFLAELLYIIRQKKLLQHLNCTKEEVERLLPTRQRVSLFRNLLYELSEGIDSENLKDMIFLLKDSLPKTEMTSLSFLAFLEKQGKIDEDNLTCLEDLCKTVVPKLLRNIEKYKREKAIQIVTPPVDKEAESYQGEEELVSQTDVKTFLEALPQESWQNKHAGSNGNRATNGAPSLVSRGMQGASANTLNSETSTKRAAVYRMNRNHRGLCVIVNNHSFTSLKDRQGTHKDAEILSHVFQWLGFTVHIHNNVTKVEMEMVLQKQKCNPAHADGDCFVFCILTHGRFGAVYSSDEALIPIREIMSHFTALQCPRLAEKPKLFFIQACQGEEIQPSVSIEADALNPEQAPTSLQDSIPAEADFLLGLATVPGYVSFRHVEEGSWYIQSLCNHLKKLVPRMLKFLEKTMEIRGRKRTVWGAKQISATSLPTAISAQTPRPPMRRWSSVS
compound,measurement,setting,value
O=C(O)Cc1cc(I)c(Oc2ccc(O)c(I)c2)c(I)c1,outcome,[1],inactive
same,outcome,[2],inactive
same,outcome,[3],inactive
Cc1nc(-c2ccccn2)ncc1C(=O)Nn1cc(C)c2cc(F)ccc21,outcome,[4],inactive
same,outcome,[5],inactive
same,outcome,[6],inactive
same,outcome,[7],inactive
same,outcome,[8],inactive
same,outcome,[2],inactive
same,outcome,[9],inactive
same,outcome,PPP2CA (gene 5515),inactive
same,outcome,[10],inactive
same,outcome,[11],inactive
COc1cc(S(=O)(=O)O)c(C)cc1N=Nc1c(O)ccc2cc(S(=O)(=O)O)ccc12,AC50,Caspase-1 (Homo sapiens),25 µM (active)
same,AC50,[12],16.8 µM (active)
same,AC50,[13],16.7 µM (active)
Cc1c(-c2cccnc2)c2ccccc2n1CCCCC(=O)O,outcome,[14],inactive
same,outcome,[6],inactive
same,outcome,[15],inactive
CN1C(=O)CC[C@H]1c1cccnc1,outcome,[16],inactive
Cc1oc(-c2ccccc2)nc1CCOc1ccc(C[C@H](Nc2ccccc2C(=O)c2ccccc2)C(=O)O)cc1,outcome,[16],inactive
same,outcome,[17],inactive
same,outcome,[18],inactive
O=C(O)c1ccccc1,outcome,[6],inactive
CC[C@H](C)C(=O)O[C@H]1C[C@H](O)C=C2C=C[C@H](C)[C@H](CC[C@@H](O)C[C@@H](O)CC(=O)O)[C@H]21,outcome,[5],inactive
same,outcome,[6],inactive
same,outcome,[9],inactive
same,outcome,[10],inactive
same,outcome,[11],inactive
same,outcome,[19],inactive
CC(C)c1cccc(C(C)C)c1,outcome,[5],inactive
same,outcome,[20],inactive
same,outcome,[21],inactive

# — PubChem BioAssay (EPA / NIEHS)
